# The supplement of paper PMC3334620
# The full ranking holds about 33,000 sequences; the median of “E-score (-0.5 to 0.5)” is about -0.035, and the highest 2% start at about 0.35. This excerpt belongs to a sample that is enriched for the highest values.
# Target: T1, Pdr3 (UniProt P33200)
# T1 sequence: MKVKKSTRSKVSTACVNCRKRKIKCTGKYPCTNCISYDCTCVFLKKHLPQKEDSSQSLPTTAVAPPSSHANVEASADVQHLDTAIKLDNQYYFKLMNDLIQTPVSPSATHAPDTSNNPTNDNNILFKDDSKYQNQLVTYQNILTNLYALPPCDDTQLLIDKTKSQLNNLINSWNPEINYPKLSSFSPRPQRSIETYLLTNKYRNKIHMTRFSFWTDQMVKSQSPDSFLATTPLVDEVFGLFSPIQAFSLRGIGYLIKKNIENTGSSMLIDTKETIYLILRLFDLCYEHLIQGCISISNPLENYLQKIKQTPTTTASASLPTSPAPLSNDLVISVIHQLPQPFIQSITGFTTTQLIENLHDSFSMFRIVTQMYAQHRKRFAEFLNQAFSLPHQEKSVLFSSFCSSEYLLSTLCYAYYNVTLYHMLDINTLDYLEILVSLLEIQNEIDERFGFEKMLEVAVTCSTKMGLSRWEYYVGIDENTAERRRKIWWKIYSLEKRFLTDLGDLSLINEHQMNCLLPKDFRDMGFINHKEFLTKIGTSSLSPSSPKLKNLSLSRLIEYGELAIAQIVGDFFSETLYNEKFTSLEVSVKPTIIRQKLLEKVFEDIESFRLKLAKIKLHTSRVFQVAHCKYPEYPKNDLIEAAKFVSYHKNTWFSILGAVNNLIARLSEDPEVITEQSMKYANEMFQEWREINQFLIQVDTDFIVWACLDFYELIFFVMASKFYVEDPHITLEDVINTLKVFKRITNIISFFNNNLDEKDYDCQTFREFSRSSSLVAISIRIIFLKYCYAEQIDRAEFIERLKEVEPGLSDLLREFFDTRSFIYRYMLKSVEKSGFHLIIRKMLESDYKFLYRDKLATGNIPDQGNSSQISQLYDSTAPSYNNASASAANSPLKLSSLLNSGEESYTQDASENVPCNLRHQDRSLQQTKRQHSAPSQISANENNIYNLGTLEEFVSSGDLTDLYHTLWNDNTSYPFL
# Assay: PBM E-score (8-mer binding enrichment) (E-score (-0.5 to 0.5)); higher = stronger / more preferred TF binding
# Conditions: protein concentration: 200 nM; construct: GST-full length
# Experimental: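 Universal 'all 10-mer' protein binding microarrays (Agilent AMADID 015681) probed with GST-tagged S. cerevisiae TFs (full-length or DBD) made by in vitro transcription/translation (PURExpress), about 100-200 nM. Bound TF was detected with fluorescent anti-GST. Each ungapped 8-mer (which stands for itself and its reverse complement) is scored by the PBM enrichment score (E-score), a modified Wilcoxon-Mann-Whitney statistic from -0.5 to +0.5, computed with the Universal PBM Analysis Suite. Scale: above 0.35 generally sequence-specific binding.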
row,Sequence,PBM E-score
1,CTTCGGTA,-0.0957
2,ATAACGGC,0.135
3,AATTCCAT,0.156
4,GGGAATAC,0.162
5,CACACGGA,0.304
6,AGACTCGG,-0.099
7,AATCCGGC,0.302
8,ACCAGTAT,0.0888
9,GACTAACC,-0.2
10,CGGGGGAA,0.276
11,GCATCCTA,0.00911
12,GACTCACC,-0.126
13,CCTAGAAG,-0.146
14,CCACCGGG,0.257
15,TGCATAAA,-0.00866
16,GACAAGTA,0.00093
17,GTGCGGAA,0.366
18,AACCAGAG,-0.12
19,ACCCGTGA,0.0325
20,GCCGGACA,0.315
21,ACGAATGC,-0.158
22,ACGGTAGT,-0.00668
23,CATGTTTA,-0.0824
24,TCTCTACA,-0.249
25,GCTCGGAA,0.413

row,Sequence,PBM E-score
1,CTTGTTCC,0.207
2,CCCGGGTC,0.426
3,CGCGCGGA,0.383
4,GCCGCCGA,0.292
5,CTTCCGCA,0.307
6,ACGGGATG,0.283
7,CCGGGCCG,0.399
8,AGGATAAC,-0.212
9,CAACGGAC,0.261
10,ACGGGGAA,0.204
11,ACCGGGAT,0.357
12,ACTTGCTG,-0.278
13,AAGAGTTC,-0.178
14,CGACCGAA,0.0221
15,GCCGGCAA,0.37
16,ACGTCGGA,0.175
17,CCATTCCG,0.425
18,ACGCTGGG,-0.0598
19,AATATTCA,0.0722
20,CCGATCCA,0.155
21,CGTTCCTC,0.194
22,GGAACGCA,0.275
23,TCCAAGGA,-0.00825
24,AAAATGAG,-0.188
25,CTCTTTCA,-0.137

row,Sequence,PBM E-score
1,CGGAATCA,0.456
2,TAACACGA,0.0333
3,CGGAACAA,0.476
4,GCACGGAC,0.356
5,ATCCCGAC,0.331
6,AATTCCAA,-0.0365
7,GCCCAGAC,-0.222
8,CGCCGGAA,0.45
9,CGGGATCC,0.417
10,CCGGCGGA,0.449
11,TCAAGGAA,-0.0766
12,CTCAAAAA,-0.0515
13,AACGCAAT,0.115
14,CACCGGGA,0.272
15,CACCGGAA,0.46
16,CCGTGGAG,0.382
17,CGCTTCCA,-0.00125
18,CCCTAAGA,-0.243
19,GGGAAACA,0.161
20,ACAACACG,0.0551
21,ACACCGGT,0.14
22,GCCCGGAA,0.459
23,GTCCGTTA,0.321
24,CGGGATTC,0.382
25,ATCTCCGC,0.292

row,Sequence,PBM E-score
1,CGGCGAGA,0.0811
2,ACACCCGG,0.291
3,AGCGGAAT,0.392
4,GGATCCGA,0.399
5,GGGAAAGA,0.0836
6,ATTCGGTC,0.0502
7,ATTACGGA,0.361
8,AAACGGAC,0.189
9,ACATATTA,-0.0563
10,GACGCCTA,-0.228
11,GGAACTAA,0.296
12,CATCTCCG,0.377
13,AAACGTCA,-0.149
14,CCCGCCGA,0.305
15,CGTCGACC,0.0668
16,ATACTCCG,0.371
17,GCGGGCAC,0.216
18,ACCCTCGG,0.156
19,CACCGACC,0.0698
20,CCAAGCCA,-0.245
21,TGCCGGAA,0.454
22,GATTCCCA,0.0551
23,ATCAGGAT,0.113
24,TCGAGGCA,-0.123
25,TCCGGAGA,0.44

row,Sequence,PBM E-score
1,ACCTCCTA,-0.192
2,CCCCGAAC,0.129
3,CTAAGAAC,0.165
4,CGGAATAA,0.422
5,ACGGAGCC,0.305
6,CCCCGGGC,0.33
7,ATGACCCA,-0.0734
8,TACGGCAA,-0.034
9,ACTCCGCT,0.14
10,ACCCAGAG,-0.132
11,CCGTCCCG,0.371
12,ACGTAGCT,-0.31
13,TTCGGCAA,-0.0284
14,AAGGAACT,0.0764
15,CGGGAAGC,0.282
16,GTCAGATA,-0.0744
17,GGCCCCCC,-0.0393
18,TAACTGTA,-0.323
19,CCCTGACA,-0.222
20,CATCCGGG,0.261
21,ACGGACCG,0.309
22,CCGCCCGC,0.241
23,CCCGGCAC,0.154
24,ATGCCGGA,0.405
25,ATTAGCAG,-0.0762

row,Sequence,PBM E-score
1,CATCCCAG,-0.106
2,ATCATTCC,0.281
3,GATCGGGA,0.171
4,ACCCATCA,-0.129
5,GTCTAGGA,-0.256
6,AAGGAAAC,0.0238
7,ACAATAGT,-0.0518
8,CCATTCCA,0.0798
9,ACCGGGGA,0.0294
10,ATCCCGGC,0.419
11,CCTGGTCA,-0.169
12,GAGGAAGA,0.0527
13,AGTCCGGG,0.301
14,GTAACCGA,0.0824
15,CAACTTCC,0.225
16,AACGGAGC,0.275
17,AACCCGGT,0.258
18,TTCGGAAA,0.391
19,ACCCACAG,-0.278
20,AGGATGCA,-0.117
21,GCAGACAA,0.0426
22,GAGGAAAC,0.053
23,CGGGACCG,0.373
24,ACGCGGAA,0.407
25,ATCGCCGA,0.154

row,Sequence,PBM E-score
1,AGTTTCCA,0.0305
2,ACTCTATG,0.0265
3,ATCTTTCC,0.265
4,ACTCCCGA,0.0347
5,AACGGTAG,0.0653
6,GACACGGA,0.393
7,ATTTCCAC,0.131
8,AAGCCCGG,0.379
9,CGTTGCCC,0.101
10,ATTCCGGA,0.481
11,AGTTGGTA,-0.111
12,CTCGGACA,0.285
13,AACCGCTG,-0.114
14,CTCGGATA,0.273
15,AGCGGAAA,0.391
16,TAACGGGA,0.237
17,GCGGGGCA,0.129
18,AGTTCCCC,0.0744
19,CTGAAATC,0.0707
20,CCGGAACG,0.475
21,CTGAAGTC,0.0005
22,CGCAAATA,0.125
